Assay results taken from PubChem BioAssay (NCATS).
Results filed as inconclusive are left out. Calls of active or inactive are those of the source. Unless noted, the call rests on the fitted dose curve; in most records, active means well fitted curve in the direction sought with a large enough effect; inconclusive means small, poorly fitted or top-dose-only effect, or another doubt; inactive means no such curve, though single readings can be large; an effect the other way counts as inactive or inconclusive.

Columns and labels:
[1] = AP1 Signaling Pathway (AID 357; active means well fitted curve in either direction with a large enough effect, not every such curve was filed as active;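 further: ME-180 reporter cells stimulated with EGF at its EC50 level; on the % scale 0 is the no-effect control and ±100 the full control effect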); conditions: ME-180 AP-1-bla reporter, EGF-induced, beta-lactamase ratio, 5 h; at 38 µM (top of the series)
Method in brief: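 Modulation of EGF-driven AP-1 transcription was assessed with a beta-lactamase reporter in ME-180 cells. Compound and EC50 EGF were co-incubated 5 hours at 37 °C before 2.5-hour CCF4 loading at room temperature and dual-emission reading.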

[2] = biological target: Cytochrome P450 1A2 (Homo sapiens) (UniProt P05177); assay: p450-cyp1a2 (AID 410; calls by dose curve;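 further: -100% = full effect of reference inhibitor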)
Cytochrome P450 1A2 (Homo sapiens), sequence (P05177 whole entry, looked up): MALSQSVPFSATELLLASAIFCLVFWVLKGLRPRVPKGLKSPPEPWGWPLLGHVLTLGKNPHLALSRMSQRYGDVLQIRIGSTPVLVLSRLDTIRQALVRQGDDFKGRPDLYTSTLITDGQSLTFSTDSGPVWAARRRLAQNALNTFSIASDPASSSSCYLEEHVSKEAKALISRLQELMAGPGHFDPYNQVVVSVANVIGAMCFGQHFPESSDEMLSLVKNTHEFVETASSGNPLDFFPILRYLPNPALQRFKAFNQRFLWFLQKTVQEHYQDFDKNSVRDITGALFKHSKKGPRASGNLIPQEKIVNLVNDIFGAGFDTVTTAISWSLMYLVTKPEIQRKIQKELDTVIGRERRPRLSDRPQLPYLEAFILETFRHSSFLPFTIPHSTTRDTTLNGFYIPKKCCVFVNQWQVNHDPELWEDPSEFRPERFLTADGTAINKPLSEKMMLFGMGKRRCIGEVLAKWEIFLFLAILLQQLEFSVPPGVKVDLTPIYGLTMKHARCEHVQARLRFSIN
Method in brief: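 O-Demethylation of luciferin 6' methyl ether by human CYP1A2 is monitored as luciferase luminescence. Substrate sits at Km (100uM); enzyme is 20nM. Values are scaled to 57 uM furafylline as maximal inhibition.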

[3] = NFAT Signaling Pathway (AID 444; active means well fitted curve in either direction with a large enough effect, not every such curve was filed as active;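 further: carbachol stimulus at about its EC50 of 1 µM final; on the % scale 0 is the no-effect control and ±100 the full control effect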); conditions: Jurkat NFAT-bla M1, carbachol, beta-lactamase ratio, 5 h; at 38 µM (top of the series)
Method in brief: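 Jurkat cells carrying an NFAT-driven β-lactamase reporter and co-transfected muscarinic M1 receptor were treated with compound plus carbachol (1 uM final, an EC50 level) for 5 h at 37 °C. CCF4 loading followed for 1 h at RT; 460/530 nm ratio gave %activity.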

[4] = Stat Signaling Pathway (AID 446; active means well fitted curve in either direction with a large enough effect, not every such curve was filed as active;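 further: ME-180 cervical cancer cells given 40 pM IL-6 alongside compound; SIE-controlled beta-lactamase reporter measured as 460/530 nm FRET emission ratio; on the % scale 0 is the no-effect control and ±100 the full control effect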); conditions: ME-180 (cervical carcinoma) SIE beta-lactamase reporter, IL-6 stimulated, 5 h; at 38 µM (top of the series)
Method in brief: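 Overnight-plated ME-180 cells bearing a STAT Inducible Element beta-lactamase reporter; 5 h co-exposure to compound and 40 pM IL-6; values normalized to 300 pM IL-6 and 125 nM JAK inhibitor controls.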

[5] = biological target: Glucocorticoid receptor (Homo sapiens) (UniProt P04150); assay: GR-GFP Redistribution (AID 450;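 active means compounds whose dose series gives a full or clear partial fitted curve of increased nuclear translocation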; further: potency means the concentration at half of the fitted maximal effect); conditions: U2OS GR-GFP nuclear translocation, laser cytometry, 2 h
Glucocorticoid receptor (Homo sapiens), sequence (P04150 whole entry, looked up, the tested form may be a part): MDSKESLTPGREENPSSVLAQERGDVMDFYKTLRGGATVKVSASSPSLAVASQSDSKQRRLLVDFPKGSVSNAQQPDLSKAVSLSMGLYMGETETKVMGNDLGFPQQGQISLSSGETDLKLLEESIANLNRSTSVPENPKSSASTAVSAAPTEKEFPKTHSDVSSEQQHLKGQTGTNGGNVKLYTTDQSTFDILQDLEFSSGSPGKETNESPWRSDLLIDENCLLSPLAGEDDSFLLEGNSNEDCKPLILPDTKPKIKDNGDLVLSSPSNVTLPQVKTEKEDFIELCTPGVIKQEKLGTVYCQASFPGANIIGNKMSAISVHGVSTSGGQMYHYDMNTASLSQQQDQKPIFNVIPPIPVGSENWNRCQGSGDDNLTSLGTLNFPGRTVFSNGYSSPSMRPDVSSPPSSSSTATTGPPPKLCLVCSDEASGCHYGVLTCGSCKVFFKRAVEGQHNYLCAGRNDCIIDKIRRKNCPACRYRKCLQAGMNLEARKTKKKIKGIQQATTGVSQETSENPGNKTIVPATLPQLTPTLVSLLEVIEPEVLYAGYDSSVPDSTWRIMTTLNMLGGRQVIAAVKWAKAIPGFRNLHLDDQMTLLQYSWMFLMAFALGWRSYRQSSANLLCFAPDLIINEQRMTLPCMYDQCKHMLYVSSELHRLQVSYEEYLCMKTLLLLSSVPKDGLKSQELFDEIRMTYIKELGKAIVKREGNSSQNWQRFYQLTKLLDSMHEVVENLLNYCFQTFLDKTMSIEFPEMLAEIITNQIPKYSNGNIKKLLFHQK

[6] = biological target: Glucocorticoid receptor (Homo sapiens) (UniProt P04150); assay: GR-EFC Redistribution (AID 451; calls by dose curve; further: potency means the concentration at half of the fitted maximal effect); conditions: CHO-K1 GR-EFC translocation, beta-gal luminescence, 2 h
Method in brief: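 CHO-K1 cells stably expressing nuclear-localized β-gal enzyme acceptor and GR fused C-terminally to the enzyme donor fragment; ligand-driven nuclear translocation restores β-gal by complementation. Compounds titrated up to 46 uM final, 2 h at 37 °C; luminescence read.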

[7] = biological target: Mitogen-activated protein kinase 10 (Mus musculus) (UniProt Q61831); assay: JNK3 AlphaScreen Assay (AID 530; active means well fitted curve in either direction with a large enough effect, not every such curve was filed as active;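 further: kinase came from lysate of stimulated human HepG2 cells; signal reports phosphorylation of biotinylated GST-cJun 1-79 at Ser73 with 10 µM ATP; on the % scale 0 is the no-effect control and ±100 the full control effect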)
Method in brief: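 Phosphorylation of biotinylated GST-cJun(1-79) at Ser73 is measured by AlphaScreen proximity luminescence. Enzyme is JNK3 in HepG2 lysates activated with interleukin-1beta and tumor necrosis factor alpha; ATP is 10 uM final.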

[8] = biological target: 3',5'-cyclic-AMP phosphodiesterase 4B (Homo sapiens) (UniProt Q07343); assay: qHTS Assay for Inhibitors of PDE-IV (AID 607; active means well fitted activation curve with a large enough effect in the main read-out, with a control signal flat, not every such curve was filed as active; further: % of control where 0% means no effect)
3',5'-cyclic-AMP phosphodiesterase 4B (Homo sapiens), sequence (Q07343 whole entry, looked up): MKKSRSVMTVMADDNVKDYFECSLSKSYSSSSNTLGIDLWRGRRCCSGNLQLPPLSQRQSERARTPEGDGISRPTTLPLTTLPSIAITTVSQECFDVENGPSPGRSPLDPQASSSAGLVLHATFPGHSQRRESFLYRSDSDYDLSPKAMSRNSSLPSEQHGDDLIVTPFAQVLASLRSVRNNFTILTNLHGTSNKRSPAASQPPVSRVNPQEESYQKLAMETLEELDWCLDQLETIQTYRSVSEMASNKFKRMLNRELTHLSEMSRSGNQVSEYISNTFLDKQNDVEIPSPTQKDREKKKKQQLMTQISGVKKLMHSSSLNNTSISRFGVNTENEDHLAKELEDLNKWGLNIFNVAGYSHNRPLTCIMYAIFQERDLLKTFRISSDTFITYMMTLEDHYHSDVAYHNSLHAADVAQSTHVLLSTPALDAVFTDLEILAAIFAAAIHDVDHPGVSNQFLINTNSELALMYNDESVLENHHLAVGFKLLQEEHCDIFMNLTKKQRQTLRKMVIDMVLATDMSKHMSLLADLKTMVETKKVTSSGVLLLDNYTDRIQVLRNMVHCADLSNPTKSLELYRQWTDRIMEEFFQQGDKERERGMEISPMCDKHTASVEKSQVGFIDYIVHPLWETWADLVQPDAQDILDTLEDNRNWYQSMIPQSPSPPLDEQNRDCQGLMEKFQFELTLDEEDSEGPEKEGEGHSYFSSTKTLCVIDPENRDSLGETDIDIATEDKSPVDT
Method in brief: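 Live HEK293 cells with a modified cyclic nucleotide-gated (CNG) channel report intracellular cAMP via membrane-potential dye fluorescence (ex 535/em 590 nm). Endogenous PDE-IV was targeted. Compounds were tested at up to 22.9 uM final; RO 20-1724 100 uM served as control.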

[9] = biological target: Guanine nucleotide-binding protein G(i) subunit alpha-1 (Homo sapiens) (UniProt P63096); assay: qHTS Assay for Inhibitors of RGS12 GoLoco Motif Activity (Green Fluorophore) (AID 879);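 further: 0% = labeled peptide with Gαi1 and full inhibition = labeled peptide alone without protein; negative values mean loss of peptide binding seen as reduced polarization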
Guanine nucleotide-binding protein G(i) subunit alpha-1 (Homo sapiens), sequence (P63096 whole entry, looked up): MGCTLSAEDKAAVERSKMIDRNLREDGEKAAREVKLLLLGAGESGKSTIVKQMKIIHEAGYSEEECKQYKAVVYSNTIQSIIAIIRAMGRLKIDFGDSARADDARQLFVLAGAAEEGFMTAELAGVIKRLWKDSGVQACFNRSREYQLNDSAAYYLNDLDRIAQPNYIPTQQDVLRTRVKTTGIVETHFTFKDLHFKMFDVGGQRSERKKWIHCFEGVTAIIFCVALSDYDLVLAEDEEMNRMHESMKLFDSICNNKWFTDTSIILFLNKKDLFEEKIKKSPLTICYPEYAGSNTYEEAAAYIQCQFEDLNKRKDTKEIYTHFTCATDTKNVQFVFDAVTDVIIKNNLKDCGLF
Method in brief: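 A drop in FITC polarization marked displacement of the FITC-tagged RGS12 GoLoco peptide (10 nM) from Gαi1 (50 nM). Compounds were incubated 10 min at room temperature in Tris pH 7.5 buffer containing 150 mM NaCl, 0.1 mM GDP and 0.05% NP40; unlabeled peptide titration served as control.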

[10] = biological target: Cytochrome P450 2C9 (Homo sapiens) (UniProt P11712); assay: qHTS Assay for Inhibitors and Substrates of Cytochrome P450 2C9 (AID 883); further: on the % scale 0 is the no-effect control and ±100 the full control effect; nearly all actives have a fitted effect of over 60% in size
Cytochrome P450 2C9 (Homo sapiens), sequence (P11712 whole entry, looked up): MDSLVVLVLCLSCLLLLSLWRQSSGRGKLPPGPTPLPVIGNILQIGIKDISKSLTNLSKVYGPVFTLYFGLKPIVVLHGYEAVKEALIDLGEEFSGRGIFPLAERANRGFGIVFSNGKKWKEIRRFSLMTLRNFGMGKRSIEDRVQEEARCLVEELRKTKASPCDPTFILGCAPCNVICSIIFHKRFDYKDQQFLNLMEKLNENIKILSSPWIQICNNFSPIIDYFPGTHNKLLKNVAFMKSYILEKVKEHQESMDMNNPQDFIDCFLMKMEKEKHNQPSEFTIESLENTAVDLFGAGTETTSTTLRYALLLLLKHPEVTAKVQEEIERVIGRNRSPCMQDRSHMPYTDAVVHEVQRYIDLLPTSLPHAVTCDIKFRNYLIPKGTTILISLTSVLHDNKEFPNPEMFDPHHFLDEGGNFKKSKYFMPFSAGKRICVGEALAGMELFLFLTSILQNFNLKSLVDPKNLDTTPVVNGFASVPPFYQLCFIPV
Method in brief: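 A luminogenic readout tracked human CYP2C9 (10nM) converting deoxyluciferin (100uM, at KM) in 25mM KPO4 during 60 min at 37C with regenerated NADPH. Values normalized to 57uM sulphaphenazole as complete inhibition.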

[11] = biological target: Cytochrome P450 3A4 (Homo sapiens) (UniProt P08684); assay: qHTS Assay for Activators of Cytochrome P450 3A4 (AID 885); further: nearly all actives have a fitted effect of over 65% in size
Cytochrome P450 3A4 (Homo sapiens), sequence (P08684 whole entry, looked up): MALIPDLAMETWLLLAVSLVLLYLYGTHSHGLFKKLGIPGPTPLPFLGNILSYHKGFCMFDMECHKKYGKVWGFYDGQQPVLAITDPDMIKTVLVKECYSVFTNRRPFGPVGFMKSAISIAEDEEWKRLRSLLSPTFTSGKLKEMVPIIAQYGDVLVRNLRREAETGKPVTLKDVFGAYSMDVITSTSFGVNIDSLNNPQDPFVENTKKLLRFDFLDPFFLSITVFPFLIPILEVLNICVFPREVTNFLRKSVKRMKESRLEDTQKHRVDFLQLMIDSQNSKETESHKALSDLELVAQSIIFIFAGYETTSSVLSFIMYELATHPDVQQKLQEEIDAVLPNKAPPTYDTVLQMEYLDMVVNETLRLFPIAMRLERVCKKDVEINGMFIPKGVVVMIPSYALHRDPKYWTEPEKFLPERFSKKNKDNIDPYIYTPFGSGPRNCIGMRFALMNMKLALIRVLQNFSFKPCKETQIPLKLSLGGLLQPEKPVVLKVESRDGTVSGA
Method in brief: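 Using 20nM recombinant human CYP3A4 in potassium phosphate (200mM), substrate Luciferin-PPXE at 25uM, luminescent luciferin detection followed a 60-min RT NADPH reaction; data scaled to 57 uM ketoconazole.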

[12] = qHTS Assay for Identification of Small Molecule Agonists for Thrombopoietin (TPO) Signaling Pathway (AID 917); further: on the % scale 0 is the no-effect control and ±100 the full control effect
Method in brief: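 Ba/F3 (mouse) + hTPO receptor + GpIIb-promoter luciferase; IL-3 withdrawn overnight; compound + 26 pM TPO (EC50), 24 hrs, 37 C, 5% CO2; Steadylite luminescence, 10 min RT.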

[13] = biological target: Pyruvate kinase (Leishmania mexicana) (UniProt Q27686); assay: qHTS Validation Assay for Inhibitors of Leishmania Mexicana Pyruvate Kinase (AID 945);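 further: 0% = DMSO only neutral control wells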
Pyruvate kinase (Leishmania mexicana), sequence (Q27686 2-499 E452W): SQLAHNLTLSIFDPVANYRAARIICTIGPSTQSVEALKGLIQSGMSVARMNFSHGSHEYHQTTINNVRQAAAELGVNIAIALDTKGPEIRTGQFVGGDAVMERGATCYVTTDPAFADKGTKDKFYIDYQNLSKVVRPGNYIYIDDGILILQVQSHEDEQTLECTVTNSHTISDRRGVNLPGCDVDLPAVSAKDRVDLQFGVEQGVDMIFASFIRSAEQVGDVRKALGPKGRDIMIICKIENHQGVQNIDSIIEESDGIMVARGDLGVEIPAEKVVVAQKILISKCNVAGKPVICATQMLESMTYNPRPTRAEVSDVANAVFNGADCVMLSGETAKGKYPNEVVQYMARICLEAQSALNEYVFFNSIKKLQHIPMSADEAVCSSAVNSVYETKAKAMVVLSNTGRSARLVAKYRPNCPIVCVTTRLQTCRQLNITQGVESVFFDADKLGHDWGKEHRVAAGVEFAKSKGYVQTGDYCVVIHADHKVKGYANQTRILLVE
Method in brief: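 Substrate mix (0.5 mM PEP, 0.1 mM ADP, 7 mM MgCl2, 50 mM KCl, pH 7.2 imidazole) received compound by pin tool, then 0.2 nM LmPYK E451W. After 1 h at room temperature, PKLight was added and luminescence measured.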

[14] = biological target: Pyruvate kinase PKM (Homo sapiens) (UniProt P14618); assay: qHTS Assay for Activators of Human Muscle Pyruvate Kinase (AID 954; active means well fitted curve in the direction sought with a large enough effect, not every such curve was filed as active;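 further: 0% = uninhibited enzyme and -100% = no enzyme or full thiadiazolimine inhibition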)
Method in brief: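 Screening used highly purified human pyruvate kinase M2 under submaximal activity, with PEP at its Km and ADP below Km. After an hour at room temperature, ATP was read by luciferase luminescence.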

[15] = biological target: Alpha-galactosidase A (Homo sapiens) (UniProt P06280); assay: Counterscreen for Glucocerebrosidase Inhibitors: qHTS Assay for Human alpha-Galactosidase at pH 4.5 (AID 992); further: 0% is about no effect
Alpha-galactosidase A (Homo sapiens), sequence (P06280 whole entry, looked up): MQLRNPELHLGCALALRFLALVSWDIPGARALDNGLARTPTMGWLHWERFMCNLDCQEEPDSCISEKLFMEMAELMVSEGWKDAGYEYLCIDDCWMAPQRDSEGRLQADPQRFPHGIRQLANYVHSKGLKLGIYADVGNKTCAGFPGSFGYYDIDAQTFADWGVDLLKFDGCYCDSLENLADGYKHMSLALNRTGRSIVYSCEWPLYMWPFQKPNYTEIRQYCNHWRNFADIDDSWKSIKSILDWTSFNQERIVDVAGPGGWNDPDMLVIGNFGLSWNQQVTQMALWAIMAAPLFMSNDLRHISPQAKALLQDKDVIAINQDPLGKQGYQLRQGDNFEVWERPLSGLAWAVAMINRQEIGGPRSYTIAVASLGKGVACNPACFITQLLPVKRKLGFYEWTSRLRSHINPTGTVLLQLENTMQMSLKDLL
Method in brief: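 Each compound is preincubated briefly with 2 nM enzyme before substrate addition (80 uM); plates then sit 20 min at ambient temperature, are quenched with 1M NaOH/1M glycine, and read fluorometrically.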

[16] = biological target: alpha-glucosidase (Oryza sativa, rice) (UniProt Q653V4); assay: Counterscreen for Glucocerebrosidase Inhibitors: qHTS Assay for Rice alpha-Glucosidase at pH 5.0 (AID 997);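 further: 0% = full activity with enzyme and -100% = basal without enzyme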
Method in brief: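 Endpoint fluorogenic assay at pH 5.0: compounds (0.7 nM to 77 uM) titrated against 4 nM rice enzyme and 400 uM 4-MU-alpha-glucoside for 20 min at room temperature; NaOH/glycine stop, read ex 365/em 440 nm, Hill-fitted AC50.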

[17] = Validation of Assay for Modulators of Lamin A Splicing (AID 1459; active means well fitted curve in the direction sought with a large enough effect in the signal ratio; the % refers to the signal ratio;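 further: cells exposed to compound for two days before reading; 0% is about no effect; ratio rise marks activators and ratio drop marks inhibitors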)
Method in brief: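 Readout: ratio of GFP (500-530 nm) to RFP (575-640 nm) total object intensity by 488 nm laser-scanning cytometry after 48 hrs. Cells were HeLa S3 clones carrying lamin A-EGFP minigene plus DsRed2 viability reporter; vehicle 0.5% DMSO final.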

[18] = biological target: DNA repair nuclease/redox regulator APEX1 (Homo sapiens) (UniProt P27695); assay: qHTS Validation Assay for Inhibitors of the Human Apurinic/apyrimidinic Endonuclease 1 (APE1) (AID 1705)
DNA repair nuclease/redox regulator APEX1 (Homo sapiens), sequence (P27695 whole entry, looked up): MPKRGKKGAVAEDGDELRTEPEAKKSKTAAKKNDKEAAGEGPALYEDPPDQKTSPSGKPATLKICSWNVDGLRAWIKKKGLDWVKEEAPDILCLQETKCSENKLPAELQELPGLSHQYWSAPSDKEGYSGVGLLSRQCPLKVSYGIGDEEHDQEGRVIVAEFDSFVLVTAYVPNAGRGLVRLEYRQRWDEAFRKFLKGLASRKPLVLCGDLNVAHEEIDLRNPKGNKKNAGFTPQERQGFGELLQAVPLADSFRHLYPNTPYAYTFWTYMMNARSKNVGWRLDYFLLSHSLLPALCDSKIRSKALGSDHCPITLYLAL
Method in brief: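 Read-out: TAMRA fluorescence (525 nm ex, 598 nm em) from cleavage of a quenched THF abasic-site duplex, 50 nM final; activity taken as intensity change between third and first of three reads 60 s apart.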

[19] = Counterscreen for APE1 Inhibitors: Fluorescent Dye Displacement Validation Assay (AID 1707);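 further: plate controls were ThO with dsDNA and no compound for no effect and ThO without dsDNA for full effect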
Method in brief: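 Loss of Thiazole Orange fluorescence marks promiscuous DNA binders. The dye (250 nM) is mixed with 50 nM abasic-site dsDNA in pH7.5 Tris buffer containing MgCl2, then compounds are added and emission is read once.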

COc1[nH]c2ccc(F)cc2c1C(=O)OCC1CCN(CCNS(C)(=O)=O)CC1
inactive: activity change, negative = inhibition [1] 1.52% | Potency [2] | activity change, negative = inhibition [3] 0.0444% | activity, negative = inhibition [4] 16.9% | Potency [5] > 46 µM | Potency [6] > 46 µM | Potency [7] | Potency [8] | outcome [9] | Potency [10] | Potency [11] | Potency [12] | Potency [13] | outcome [14] | outcome [15] | outcome [16] | outcome [17] | Potency [18] | Potency [19]
